This is an account of results in ChEMBL document CHEMBL1961873, “Compounds: GSK PKIS; Assays: Nanosyn kinase panel” (2012).

The target of test [1] is CDK3/Cyclin E (Homo sapiens) (UniProt P24864+Q00526). As to conditions: at 1 µM.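 Also: each figure is a mean percent inhibition of the CDK3/cyclin E complex.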
Test [2] has as its target Cyclin-dependent kinase 4 (Homo sapiens) (UniProt P11802). As to conditions: at 0.1 µM.
For test [3] the target is unchanged. As to conditions: at 1 µM.
The target of test [4] is Cyclin-dependent kinase 5 (Homo sapiens) (UniProt Q00535). As to conditions: at 0.1 µM.
Test [5] has the same target. As to conditions: at 1 µM.
In test [6] the target is Cyclin-dependent kinase 6 (Homo sapiens) (UniProt Q00534). The note with it: at 0.1 µM.
The target is the same in test [7]. The note with it: at 1 µM.
The target in test [8] is Dual specificity protein kinase CLK2 (Homo sapiens) (UniProt P49760). The note with it: at 0.1 µM.
Test [9] shares this target. The note with it: at 1 µM.
Test [10] has as its target Dual specificity protein kinase CLK3 (Homo sapiens) (UniProt P49761). The note with it: at 0.1 µM.
Test [11] has the same target. The note with it: at 1 µM.
Test [12] deals with Dual specificity tyrosine-phosphorylation-regulated kinase 1A (Homo sapiens) (UniProt Q13627). The note with it: at 0.1 µM.
For test [13] the target is unchanged. The note with it: at 1 µM.
Test [14] concerns the target Dual specificity tyrosine-phosphorylation-regulated kinase 1B (Homo sapiens) (UniProt Q9Y463). As to conditions: at 0.1 µM.
Test [15] shares this target. The note with it: at 1 µM.
Test [16] concerns the target T1, Dual specificity tyrosine-phosphorylation-regulated kinase 2 (Homo sapiens) (UniProt Q92630).
T1 sequence (whole entry): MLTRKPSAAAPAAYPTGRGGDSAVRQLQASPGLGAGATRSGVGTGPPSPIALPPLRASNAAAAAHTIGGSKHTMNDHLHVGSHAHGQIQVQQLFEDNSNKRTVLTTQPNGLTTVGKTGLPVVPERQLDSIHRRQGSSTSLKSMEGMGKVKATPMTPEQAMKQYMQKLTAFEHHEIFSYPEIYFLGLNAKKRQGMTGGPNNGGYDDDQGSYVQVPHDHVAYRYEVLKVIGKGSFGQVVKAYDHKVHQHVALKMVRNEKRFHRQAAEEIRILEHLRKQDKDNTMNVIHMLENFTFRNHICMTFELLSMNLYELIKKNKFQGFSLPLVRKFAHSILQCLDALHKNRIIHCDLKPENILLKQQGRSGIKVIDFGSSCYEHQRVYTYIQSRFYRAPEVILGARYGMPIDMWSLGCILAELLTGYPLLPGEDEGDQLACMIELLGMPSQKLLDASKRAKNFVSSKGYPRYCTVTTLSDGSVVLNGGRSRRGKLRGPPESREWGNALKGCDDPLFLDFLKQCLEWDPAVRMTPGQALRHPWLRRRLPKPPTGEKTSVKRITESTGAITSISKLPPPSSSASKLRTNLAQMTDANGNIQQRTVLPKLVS
The note with it: at 0.1 µM.

The target in test [17] is T1, Dual specificity tyrosine-phosphorylation-regulated kinase 2 (Homo sapiens). The note with it: at 1 µM.
Test [18] deals with Glycogen synthase kinase-3 alpha (Homo sapiens) (UniProt P49840). As to conditions: at 0.1 µM.
The target is the same in test [19]. The note with it: at 1 µM.
The target of test [20] is Glycogen synthase kinase-3 beta (Homo sapiens) (UniProt P49841). As to conditions: at 0.1 µM.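 Also: values are mean percent inhibition of GSK3B activity, from the GSK Published Kinase Inhibitor Set (PKIS) screening dataset.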
Sequence of Glycogen synthase kinase-3 beta (Homo sapiens) (P49841 whole entry, looked up): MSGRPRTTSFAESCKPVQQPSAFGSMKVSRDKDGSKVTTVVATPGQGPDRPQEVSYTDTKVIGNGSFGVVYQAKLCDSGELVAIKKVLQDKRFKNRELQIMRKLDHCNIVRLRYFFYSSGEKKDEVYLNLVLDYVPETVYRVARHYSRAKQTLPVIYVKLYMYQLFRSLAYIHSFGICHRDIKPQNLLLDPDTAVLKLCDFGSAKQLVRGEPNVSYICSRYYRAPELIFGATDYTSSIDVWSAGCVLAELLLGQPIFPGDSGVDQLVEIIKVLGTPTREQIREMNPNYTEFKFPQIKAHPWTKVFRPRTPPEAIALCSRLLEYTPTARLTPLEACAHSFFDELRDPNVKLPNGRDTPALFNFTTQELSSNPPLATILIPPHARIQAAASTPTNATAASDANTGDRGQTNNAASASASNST

Sequence of Cyclin-dependent kinase 5 (Homo sapiens) (Q00535 whole entry, looked up): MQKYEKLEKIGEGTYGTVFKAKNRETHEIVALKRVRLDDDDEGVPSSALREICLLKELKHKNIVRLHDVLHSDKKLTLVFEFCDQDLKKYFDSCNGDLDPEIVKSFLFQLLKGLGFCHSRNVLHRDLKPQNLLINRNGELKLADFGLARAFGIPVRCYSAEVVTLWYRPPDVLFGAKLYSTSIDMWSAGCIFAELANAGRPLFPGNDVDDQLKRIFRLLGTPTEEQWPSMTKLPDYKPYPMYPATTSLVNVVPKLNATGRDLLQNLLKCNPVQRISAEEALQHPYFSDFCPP
Sequence of CDK3/Cyclin E (Homo sapiens) (P24864 whole entry, looked up): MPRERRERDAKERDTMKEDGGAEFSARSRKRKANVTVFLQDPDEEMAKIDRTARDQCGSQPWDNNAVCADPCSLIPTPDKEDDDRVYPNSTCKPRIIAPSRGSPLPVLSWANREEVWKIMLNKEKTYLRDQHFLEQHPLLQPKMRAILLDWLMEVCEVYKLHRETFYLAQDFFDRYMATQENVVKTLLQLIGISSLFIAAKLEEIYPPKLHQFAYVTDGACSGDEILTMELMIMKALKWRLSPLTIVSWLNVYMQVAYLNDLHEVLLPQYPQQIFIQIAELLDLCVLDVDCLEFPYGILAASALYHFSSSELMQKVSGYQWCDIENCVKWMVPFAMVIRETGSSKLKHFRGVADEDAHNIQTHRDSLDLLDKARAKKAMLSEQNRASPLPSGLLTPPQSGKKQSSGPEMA
Sequence of CDK3/Cyclin E (Homo sapiens) (Q00526 whole entry, looked up): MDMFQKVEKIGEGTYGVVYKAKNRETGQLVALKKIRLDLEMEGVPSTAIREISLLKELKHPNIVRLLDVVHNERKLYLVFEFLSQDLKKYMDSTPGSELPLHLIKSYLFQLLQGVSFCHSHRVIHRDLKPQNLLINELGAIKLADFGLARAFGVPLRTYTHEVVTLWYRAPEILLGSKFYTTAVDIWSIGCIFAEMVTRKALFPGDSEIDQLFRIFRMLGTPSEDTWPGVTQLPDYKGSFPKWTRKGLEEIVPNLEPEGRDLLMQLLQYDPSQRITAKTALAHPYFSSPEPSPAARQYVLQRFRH
Sequence of Cyclin-dependent kinase 6 (Homo sapiens) (Q00534 whole entry): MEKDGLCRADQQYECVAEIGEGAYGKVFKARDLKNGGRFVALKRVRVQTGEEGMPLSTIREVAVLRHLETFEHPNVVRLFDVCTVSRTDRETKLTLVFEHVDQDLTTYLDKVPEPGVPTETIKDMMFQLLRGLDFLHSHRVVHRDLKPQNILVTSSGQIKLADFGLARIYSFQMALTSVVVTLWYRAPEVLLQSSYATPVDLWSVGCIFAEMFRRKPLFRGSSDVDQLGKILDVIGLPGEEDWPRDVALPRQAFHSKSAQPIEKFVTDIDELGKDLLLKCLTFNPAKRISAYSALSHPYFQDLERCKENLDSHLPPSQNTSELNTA
Sequence of Dual specificity tyrosine-phosphorylation-regulated kinase 1B (Homo sapiens) (Q9Y463 whole entry, looked up): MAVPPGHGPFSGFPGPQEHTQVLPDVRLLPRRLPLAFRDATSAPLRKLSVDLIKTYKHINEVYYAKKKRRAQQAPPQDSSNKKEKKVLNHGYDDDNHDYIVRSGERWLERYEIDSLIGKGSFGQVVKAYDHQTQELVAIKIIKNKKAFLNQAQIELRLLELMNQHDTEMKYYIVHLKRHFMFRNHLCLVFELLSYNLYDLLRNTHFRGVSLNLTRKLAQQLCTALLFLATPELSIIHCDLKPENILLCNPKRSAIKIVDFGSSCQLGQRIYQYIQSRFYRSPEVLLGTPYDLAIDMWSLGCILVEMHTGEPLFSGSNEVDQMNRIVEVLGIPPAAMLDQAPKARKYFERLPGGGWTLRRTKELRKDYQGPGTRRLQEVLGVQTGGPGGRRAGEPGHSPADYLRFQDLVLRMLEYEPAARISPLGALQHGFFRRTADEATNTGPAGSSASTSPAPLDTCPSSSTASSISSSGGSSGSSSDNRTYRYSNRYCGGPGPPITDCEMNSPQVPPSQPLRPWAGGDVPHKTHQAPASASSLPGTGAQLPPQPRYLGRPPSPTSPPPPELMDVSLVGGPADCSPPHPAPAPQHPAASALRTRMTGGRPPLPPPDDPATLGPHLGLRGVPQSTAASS
Sequence of Dual specificity protein kinase CLK2 (Homo sapiens) (P49760 whole entry, looked up): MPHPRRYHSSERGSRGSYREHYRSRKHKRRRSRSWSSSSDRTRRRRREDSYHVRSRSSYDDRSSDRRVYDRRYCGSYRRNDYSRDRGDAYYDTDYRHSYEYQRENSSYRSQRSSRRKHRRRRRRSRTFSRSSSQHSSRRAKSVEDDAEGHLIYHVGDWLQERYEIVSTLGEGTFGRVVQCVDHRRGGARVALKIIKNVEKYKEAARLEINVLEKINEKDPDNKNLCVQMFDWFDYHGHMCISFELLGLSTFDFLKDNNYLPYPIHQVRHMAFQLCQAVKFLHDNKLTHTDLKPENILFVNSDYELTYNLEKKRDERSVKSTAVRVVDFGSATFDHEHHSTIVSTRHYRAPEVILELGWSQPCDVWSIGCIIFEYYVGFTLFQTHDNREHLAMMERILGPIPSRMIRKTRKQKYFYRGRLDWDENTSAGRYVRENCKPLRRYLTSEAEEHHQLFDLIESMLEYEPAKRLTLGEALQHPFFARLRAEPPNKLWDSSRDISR
Sequence of Glycogen synthase kinase-3 alpha (Homo sapiens) (P49840 2-483 limits assumed): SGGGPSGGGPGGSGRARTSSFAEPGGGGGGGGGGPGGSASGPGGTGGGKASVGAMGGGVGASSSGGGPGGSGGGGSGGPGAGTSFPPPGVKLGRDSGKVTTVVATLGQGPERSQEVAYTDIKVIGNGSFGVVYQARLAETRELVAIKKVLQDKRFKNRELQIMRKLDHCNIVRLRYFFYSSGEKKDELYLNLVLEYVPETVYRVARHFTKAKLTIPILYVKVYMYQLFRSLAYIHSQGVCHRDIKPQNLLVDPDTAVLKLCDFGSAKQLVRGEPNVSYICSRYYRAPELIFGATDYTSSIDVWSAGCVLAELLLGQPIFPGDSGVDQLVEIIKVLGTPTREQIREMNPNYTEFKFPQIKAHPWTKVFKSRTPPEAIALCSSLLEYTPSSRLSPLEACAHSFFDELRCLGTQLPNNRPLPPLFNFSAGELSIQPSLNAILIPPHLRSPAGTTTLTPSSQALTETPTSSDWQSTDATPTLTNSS
Sequence of Dual specificity protein kinase CLK3 (Homo sapiens) (P49761 whole entry, looked up): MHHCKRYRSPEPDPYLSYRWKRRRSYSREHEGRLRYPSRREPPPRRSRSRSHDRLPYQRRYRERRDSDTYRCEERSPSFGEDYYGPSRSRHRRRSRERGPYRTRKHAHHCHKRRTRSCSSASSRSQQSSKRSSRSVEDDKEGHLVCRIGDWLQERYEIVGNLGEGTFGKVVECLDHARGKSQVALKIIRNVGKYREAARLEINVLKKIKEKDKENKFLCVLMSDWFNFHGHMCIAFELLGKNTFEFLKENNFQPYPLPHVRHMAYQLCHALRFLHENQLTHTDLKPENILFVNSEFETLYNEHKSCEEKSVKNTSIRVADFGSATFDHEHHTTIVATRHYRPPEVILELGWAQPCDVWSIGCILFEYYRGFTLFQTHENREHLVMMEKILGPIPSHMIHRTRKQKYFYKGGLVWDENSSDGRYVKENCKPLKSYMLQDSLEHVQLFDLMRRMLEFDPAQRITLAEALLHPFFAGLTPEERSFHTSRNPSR
Sequence of Cyclin-dependent kinase 4 (Homo sapiens) (P11802 whole entry): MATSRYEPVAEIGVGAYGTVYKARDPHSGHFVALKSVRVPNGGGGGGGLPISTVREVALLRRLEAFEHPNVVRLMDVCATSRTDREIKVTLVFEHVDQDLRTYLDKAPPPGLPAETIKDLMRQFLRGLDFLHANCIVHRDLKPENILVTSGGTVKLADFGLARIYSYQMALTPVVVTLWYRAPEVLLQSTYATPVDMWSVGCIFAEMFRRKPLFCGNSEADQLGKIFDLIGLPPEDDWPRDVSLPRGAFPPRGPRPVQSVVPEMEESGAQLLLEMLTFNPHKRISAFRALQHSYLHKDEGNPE

Turning to `C#Cc1cccc(Nc2ncnc3ccc(OCCCCNCCS(C)(=O)=O)cc23)c1`, the inhibition in test [1] is -3.02%; in test [2], -1.23%; in test [3], 0.97%; in test [4], -2.73%; in test [5], -2.83%; in test [6], -4.26%. In addition, the inhibition was 0.21% in [7]; 1.01% in [8]; 1.36% in test [9]; -1.3% in test [10]; -1.87% in test [11]; 0.92% in test [12]. For the same compound, the inhibition was 4.86% in test [13]; -2.75% in test [14]; -1.25% in [15]; 2.91% in test [16]; 7.08% in test [17]; -0.41% in test [18]. For the same compound, the figures for the inhibition in test [19] and in [20] were 1.81% and -0.71%, respectively.
`Fc1ccc(-c2ncn(C3CCNCC3)c2-c2ccnc(Oc3ccc(Oc4ccccc4)cc3)n2)cc1`: the inhibition is -1.29% in test [1]; 4.1% in test [2]; 3.52% in [3]; 0.97% in test [4]; 1.86% in [5]; -6.79% in test [6]. The inhibition was -6.24% in [7]; 2.06% in test [8]; 4.62% in [9]; 0.9% in test [10]; 1.21% in test [11]; 2.96% in test [12]. Further, the inhibition was 3.95% in [13]; -0.87% in test [14]; 0.42% in test [15]; 4.61% in test [16]; 7.67% in test [17]; 2.97% in test [18]. The inhibition in [19] stood at 2.77%; in test [20], 2.21%.
On to `CCN(CC)Cc1ccc(Nc2nccc(-c3cnn4ncccc34)n2)cc1`, for which the inhibition in test [1] came to 78.8%; in test [2], 53.8%; in test [3], 69.8%; in test [4], 32.1%; in test [5], 66.8%; in test [6] it was 25.9%. The inhibition in test [7] is 62.1%; in [8] it was 50.1%; in test [9], 91.7%; in [10] it was -2.57%; in [11], 5.2%; in [12], 40%. Besides, the inhibition in test [13] came out at 88%; in test [14], 43.6%; in test [15], 69.2%; in test [16], 5.06%; in [17], 25.7%; in [18], 24.4%. Moreover, the inhibition worked out at 65.8% in test [19] and 18% in [20].
On to `NS(=O)(=O)c1ccc(N/N=C2\C(=O)Nc3ccc(C(=O)NCCCn4ccnc4)cc32)cc1`, for which the inhibition in test [1] turned out to be 88.6%; in test [2], 16.6%; in test [3] it was 57.1%; in test [4] it was 33.8%; in test [5], 72.8%; in test [6], 10%. Further, the inhibition in test [7] amounted to 57.2%; in [8], 15.6%; in [9] it was 66.1%; in [10], 1.77%; in test [11] it was 8.02%; in test [12] it was 7.66%. In addition, the inhibition was 15.9% in test [13]; 4.25% in test [14]; 15.6% in [15]; 4.62% in test [16]; 16.2% in [17]; 40.6% in test [18]. The inhibition in [19] worked out at 76%; in test [20], 39.7%.
As for `O=C(Nc1n[nH]c2nc(-c3ccc(O)cc3)c(Br)cc12)C1CC1`, the inhibition in test [1] amounted to 78.2%; in [2], 42%; in test [3], 73.9%; in test [4], 14.7%; in [5], 55.3%; in test [6], 38.9%. Moreover, the inhibition in test [7] was determined as 74.7%; in test [8], 1.45%; in test [9] it was 5.65%; in test [10], 2.91%; in test [11] it was 8.39%; in [12] it was 17.6%. In addition, the inhibition turned out to be 55.5% in [13]; 33.2% in [14]; 71.7% in [15]; 12.4% in [16]; 53.3% in test [17]; 82.8% in test [18]. Moreover, in test [19], the inhibition amounted to 85.7%.
As for `CCc1ccc(Oc2nccc(-c3c(-c4ccc(F)cc4)ncn3C3CCNCC3)n2)cc1`, the inhibition in test [1] is -3.4%; in [2], 1.49%; in [3], 2.34%; in [4], 0.94%; in test [5], 2.25%; in test [6] it was -3.34%. For the same compound, the inhibition in [7] was -4.3%; in [8], 1.29%; in test [9] it was 3.58%; in test [10], 0.96%; in test [11], 0.51%; in test [12], 0.92%. The inhibition is 1.59% in test [13]; -0.38% in test [14]; 1.04% in test [15]; 4.87% in test [16]; 4.71% in test [17]; 3.69% in test [18]. Further, the inhibition in test [19] came to 7.13%; in test [20], 2.44%.
Take `O=C(Nc1n[nH]c2cc(-c3ccccc3)ccc12)C1CC1`: the inhibition in [1] was 4.6%; in [2] it was 3.5%; in test [3], 9.81%; in test [4] it was 1.28%; in [5], 5.17%; in [6], 1.28%. For the same compound, the inhibition in test [7] turned out to be 23.7%; in test [8], 1.71%; in [9], 2.28%; in test [10] it was 0.78%; in test [11], 2.33%; in test [12], 5.04%. Further, the inhibition stood at 6.14% in test [13]; 1.94% in test [14]; 3.5% in [15]; 2.82% in [16]; 4.68% in test [17]; 6.53% in test [18]. The inhibition in [19] amounted to 32.7%.
